# In all, about 2,400 compounds went through this assay and about 750 (31%) were called active.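 How the source made its calls: active means median signal gain over dofetilide-blocked control wells reaching their mean plus 3 SD, so readout 1 at least 0; inactive means the rest.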 The list shows a part of the results.
# Target: Voltage-gated inwardly rectifying potassium channel KCNH2 (Homo sapiens) (UniProt Q12809)
# Experiment: modulators restoring hERG flux under dofetilide – cell-based, thallium flux, duplicate retest, dofetilide IC70, confirmation (AID 1835)
# Settings: hERG cell line, FluxOR thallium flux, dofetilide-blocked; at 10 µM; active compounds read high
# Voltage-gated inwardly rectifying potassium channel KCNH2 (Homo sapiens), sequence (Q12809 whole entry, looked up): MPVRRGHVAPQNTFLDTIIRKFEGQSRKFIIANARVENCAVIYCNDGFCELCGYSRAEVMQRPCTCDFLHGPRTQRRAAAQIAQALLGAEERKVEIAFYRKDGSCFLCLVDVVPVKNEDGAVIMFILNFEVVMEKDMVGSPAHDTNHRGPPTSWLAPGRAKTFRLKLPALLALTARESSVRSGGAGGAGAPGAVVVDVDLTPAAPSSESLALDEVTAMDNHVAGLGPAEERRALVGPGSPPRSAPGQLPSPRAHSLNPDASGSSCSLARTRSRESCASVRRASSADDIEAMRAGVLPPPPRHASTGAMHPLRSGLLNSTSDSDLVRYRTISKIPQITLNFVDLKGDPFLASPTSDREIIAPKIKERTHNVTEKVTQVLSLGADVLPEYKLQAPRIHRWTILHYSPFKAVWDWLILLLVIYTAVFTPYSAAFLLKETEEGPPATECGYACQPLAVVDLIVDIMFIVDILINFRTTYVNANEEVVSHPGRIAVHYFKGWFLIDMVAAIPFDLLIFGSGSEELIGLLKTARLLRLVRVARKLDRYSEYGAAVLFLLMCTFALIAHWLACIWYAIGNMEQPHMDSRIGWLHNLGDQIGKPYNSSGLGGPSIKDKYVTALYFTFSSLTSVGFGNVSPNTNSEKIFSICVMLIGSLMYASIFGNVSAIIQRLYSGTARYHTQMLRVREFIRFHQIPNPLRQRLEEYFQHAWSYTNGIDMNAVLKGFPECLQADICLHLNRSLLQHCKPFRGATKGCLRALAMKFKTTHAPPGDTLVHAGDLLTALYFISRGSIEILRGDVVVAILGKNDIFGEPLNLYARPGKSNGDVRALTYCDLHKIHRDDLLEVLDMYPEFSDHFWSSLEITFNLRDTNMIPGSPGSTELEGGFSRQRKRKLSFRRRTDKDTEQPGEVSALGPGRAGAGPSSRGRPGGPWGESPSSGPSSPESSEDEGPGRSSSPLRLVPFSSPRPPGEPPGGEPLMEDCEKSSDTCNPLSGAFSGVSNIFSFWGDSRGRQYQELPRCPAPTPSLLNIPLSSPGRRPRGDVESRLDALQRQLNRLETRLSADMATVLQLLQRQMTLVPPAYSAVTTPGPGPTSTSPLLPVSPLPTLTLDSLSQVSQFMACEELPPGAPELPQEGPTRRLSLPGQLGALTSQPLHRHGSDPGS
row,Compound,"activity increase over dofetilide control, less the hit threshold"
1,NC(=O)CSc1nc2ccccc2c(=O)n1CCc1ccccc1,-8% (inactive)
2,CCOC(=O)c1n[nH]n2c1nc(=S)c1ccccc12,46% (active)
3,CCOC(=O)/C=C/c1ccc2c(c1)S(=O)(=O)N(c1cccc(OC)c1)[C@H]2CC(=O)OCC,-20% (inactive)
4,CC(C)(C)NC(=O)C(=O)NNC(=O)c1ccccc1,-5% (inactive)
5,Cc1ccc2[nH]c(C(=O)O)c(-c3ccccc3)c2c1,-16% (inactive)
6,CCOC(=O)C(=CNc1cc(C)ccn1)C(=O)OCC,10% (active)
7,Cc1ccc(N=Cc2cc(Cl)cc(Cl)c2O)nc1,3% (active)
8,S=c1nc(-c2ccccc2)[nH]n1-c1ccccc1,54% (active)
9,N=C1C(=O)OCC1c1cc(Cl)ccc1NC(=O)Nc1ccccc1 (stereo not drawn),-9% (inactive)
10,Cc1c(C#N)c(O)[nH]c(=O)c1N=Nc1ccc(Br)cc1C(=O)O,46% (active)
11,O=C(NC(=S)N1CCN(c2ccccc2)CC1)c1ccccc1,16% (active)
12,Cc1ccc(C(=O)Nc2sc3c(c2C(=O)O)CCCCC3)o1,-22% (inactive)
13,CC(C)(C)C(=O)NC(=S)N1CCOCC1,3% (active)
14,CCOC(=O)Cc1csc(NC(=S)NC(=O)c2ccccc2C)n1,3% (active)
15,CCCOc1ccc(OC(=O)c2ccc(Br)o2)cc1,14% (active)
16,CCOC(=O)c1c(C=O)c(C)n(Cc2ccccc2)c1C,-5% (inactive)
17,Cc1cc(C(F)(F)F)n(-c2ccc(N)cc2)n1,-5% (inactive)
18,CC(C)C(=O)Nc1ccc2c(c1)Cc1cc(NC(=O)C(C)C)ccc1-2,-3% (inactive)
19,Cc1cc(O)c(/C=N/OCc2ccc(Cl)cc2Cl)c(=O)o1,-4% (inactive)
20,Cc1cccc(/C=C2/S/C(=N/N=C3\CC4CCC3(C)C4(C)C)NC2=O)c1 (stereo not drawn),5% (active)
21,COCCN1C(=O)c2oc3cc(C)c(C)cc3c(=O)c2C1c1ccc(O)cc1 (stereo not drawn),-7% (inactive)
22,NC(=O)CC1NC(=O)c2ccccc21 (stereo not drawn),-10% (inactive)
23,O=C(O)CCCCCNc1nc(=S)[nH]c2ccccc12,-7% (inactive)
24,Cc1nn(-c2ccccc2)c(N2CCCC2)c1/C=N/O,-16% (inactive)
25,CCOc1ccc2nc(/N=C/c3c(C)[nH]n(-c4ccccc4)c3=O)sc2c1,100% (active)
26,Cc1cnc(NC(=O)CN2CCN(c3ccccc3F)CC2)s1,-5% (inactive)
27,O=C(CC1NCCNC1=O)Nc1ccc([N+](=O)[O-])cc1 (stereo not drawn),-17% (inactive)
28,CCCNC(=O)N1CCN(S(=O)(=O)c2ccc(C)cc2)CC1,-16% (inactive)

# Source: PubChem BioAssay AID1835 (Johns Hopkins Ion Channel Center, 2009)
